An excerpt weighted towards active compounds, which were near 9.6% of everything screened.
USP17 inh = inhibitors of human USP17 deubiquitinase | inhibition, % at 50 µM | 47,000 compounds, 6.5% hits | Ubiquitin carboxyl-terminal hydrolase 17-like protein 5 (Homo sapiens), A8MUK1 | purified USP17, Ub-rhodamine cleavage fluorescence, 3 h
USP30 inh = inhibitors of human USP30 deubiquitinase; Ubiquitin carboxyl-terminal hydrolase 30 (Homo sapiens), Q70CQ3; purified USP30, Ub-rhodamine cleavage fluorescence; inhibition, % at 25 µM; 47,000 compounds, 5.3% hits; AID 1645860, 2021
Target sequence (Q70CQ3 whole entry, looked up): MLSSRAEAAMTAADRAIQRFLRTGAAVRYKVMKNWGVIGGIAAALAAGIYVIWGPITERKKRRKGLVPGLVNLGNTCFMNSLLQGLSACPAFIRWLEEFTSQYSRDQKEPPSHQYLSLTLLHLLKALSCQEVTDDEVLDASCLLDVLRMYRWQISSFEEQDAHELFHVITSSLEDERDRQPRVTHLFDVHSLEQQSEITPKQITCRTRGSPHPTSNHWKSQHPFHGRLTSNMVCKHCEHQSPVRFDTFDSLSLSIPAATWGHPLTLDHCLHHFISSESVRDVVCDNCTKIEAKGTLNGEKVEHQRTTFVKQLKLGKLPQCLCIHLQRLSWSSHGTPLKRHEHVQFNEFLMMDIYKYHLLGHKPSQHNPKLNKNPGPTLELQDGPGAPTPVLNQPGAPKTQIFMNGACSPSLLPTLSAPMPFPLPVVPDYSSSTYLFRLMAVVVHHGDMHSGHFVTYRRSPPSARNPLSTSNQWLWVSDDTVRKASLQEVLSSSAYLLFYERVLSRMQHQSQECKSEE
Starred values were filed as active, the others as inactive; i = inactive; x = no result shown. Cut-off read from the data, not from the text of the source: active = inhibition above about 30%; inactive = the rest.

SMILES | USP17 inh | USP30 inh
Cc1cc(C)n2nc(C(=O)Nc3nc4ccc(F)cc4s3)nc2n1 | 4.7 | -127.6
CC(=O)N1CCSc2ccc(S(=O)(=O)Nc3cc(F)ccc3F)cc21 | -1.6 | 0.8
COc1ccc(NC(=O)CSc2cc(N3CCCCC3)ncn2)cc1OC | 0.7 | 12.5
COc1ccc(-c2nc(Cn3nnc(C(=O)Nc4ccc(C)cc4C)c3N)c(C)o2)cc1 | 28.9 | 57.2*
Cn1c(=O)c2c(nc3n(-c4ccc(F)cc4)c(-c4ccc(Br)cc4)cn23)n(C)c1=O | 5.7 | 0.9
CN(C)c1ccc(/C=N/NC(=O)c2ccc(Cl)cc2)cc1 | 88.2* | 23.3
CC(C)C(=O)N1CCN(C(=O)c2ccccc2)CC2(CNC(=O)C2)C1 (stereo not drawn) | 4.3 | 23.8
COc1ccc(CNc2c(S(=O)(=O)c3ccccc3)cnc3ccccc23)cc1 | 10.8 | 35.1*
COc1ccc(CNC(=O)Cc2cccc3ccccc23)cc1OC | 23.7 | 30.0*
Cc1ccc(CCNC(=O)C2CCCN(c3ncnc4onc(C)c34)C2)cc1 (stereo not drawn) | -6.1 | 35.6*
c1cncc(CN2CCC[C@H]2c2nc(-c3ccc(N4CCOCC4)nc3)no2)c1 | -22.2 | -19.5
COc1ccc(-c2cc(=O)[nH]c(Nc3nc(C)c4cc(C)ccc4n3)n2)cc1 | 8.0 | 2.1
Cc1ccc(C(=O)N2CCc3cc(-c4csc(NC(=O)CN(C)C5CCCCC5)n4)ccc32)cc1 | 23.2 | -15.2
CCc1cc2c(=O)[nH]c(Cc3ccc(OC)cc3)nc2s1 | 58.0* | 39.6*
O=C1COC2(CCNCC2)CN1Cc1cccc(Cl)c1 | -18.1 | -17.7
O=C(NC1CCCC1)C1CCCN(S(=O)(=O)N2CCCCC2)C1 (stereo not drawn) | 3.6 | -2.8
COc1cccc(-c2cc(=O)[nH]c(Nc3nc(C)c4ccccc4n3)n2)c1 | 20.4 | 58.0*
O=C(O)CC1(c2ccc(F)cc2)C2CC3CC(C2)CC1C3 (stereo not drawn) | 31.8* | 40.0*
O=C(c1nnn(-c2ccccc2)n1)N1CCC(Cc2ccccc2)CC1 | 10.4 | 30.9*
CCOC(=O)c1c(C)n(CC)c2ccc(OC(=O)COc3ccc(Cl)cc3)cc12 | 8.7 | -28.4
Cc1cc(C)cc(NC(=O)CSc2ccc(-c3ccncc3)nn2)c1 | -5.5 | 55.0*
CCOC(=O)CN1CCC2(CCC1=O)CC(=O)c1cc(Cl)ccc1O2 (stereo not drawn) | 8.5 | 10.6
COc1cccc(Cn2nc3n(CC(C)C)c(=O)c4ccc(C(=O)NCC(C)C)cc4n3c2=O)c1 | 39.3* | 64.9*
COc1ccccc1NS(=O)(=O)c1cccc(NC(=O)CCOc2ccccc2)c1 | 10.3 | 16.3
CC(=O)N1[C@@H](c2ccccc2)C[C@@]2(C)[C@@H](O)[C@@H](O)CCC[C@@H]12 | 9.9 | x
SMILES | USP17 inh | USP30 inh
Cc1ccccc1Cn1cccc(-c2nc(C3CC3)no2)c1=O | 4.3 | -2.1
CCc1nc2ccc(C(=O)Nc3nc(-c4ccc5c(c4)CCN5C(=O)C4CCCCC4)c(C)s3)cc2nc1CC | 8.4 | -14.6
CCn1c(=O)c2sccc2n2c(CCCC(=O)Nc3ccc(F)c(Cl)c3)nnc12 | 8.3 | 25.2
O=C(Nc1cccc(Cl)c1)c1ncn2c1CNS(=O)(=O)c1ccccc1-2 | 33.4* | 36.0*
FC(F)(F)c1cnc(/C=C/Nc2cccc(Oc3ncc(C(F)(F)F)cc3Cl)c2)c(Cl)c1 | -5.6 | -84.2
COC(=O)c1ccc2c(=O)n(CCCCCC(=O)NCCc3ccc(OC)c(OC)c3)c(=O)[nH]c2c1 | 25.3 | 46.4*
CC(C)(C)c1cc(C(=O)N2C[C@@H]3OCC(=O)N(CCc4ccccc4)[C@H]3C2)n[nH]1 | 0.6 | 30.9*
CCCc1nnsc1C(=O)N1CCOCC1c1ncc(C)[nH]1 (stereo not drawn) | 8.1 | 8.6
Cc1cccc(NC(=O)Cn2c(N3CCCCC3)nc(C)cc2=O)c1 | -9.9 | -10.6
COc1ccccc1N1CCN(C(=O)CCCn2c(=O)[nH]c3ccc(Br)cc3c2=O)CC1 | -21.8 | -14.8
Cc1ccccc1N1CC(c2nnc(NC(=O)CCCc3ccccc3)s2)CC1=O (stereo not drawn) | 8.7 | 18.0
O=C(NC1CCCCCC1)C1CCCN(S(=O)(=O)N2CCCCC2)C1 (stereo not drawn) | 4.0 | -2.5
O=C(Nc1cc(F)ccc1F)c1cc(-c2cccnc2)n[nH]1 | 56.7* | x
O=C(CSc1nnc(CNC(=O)c2ccccc2F)o1)Nc1ccc(Br)cc1 | 32.6* | -0.1
Cc1sc(NC(=O)Cn2nnc3ccccc32)nc1-c1ccc2c(c1)CCN2C(=O)c1ccccc1F | 14.4 | 3.3
O=C(Cc1cccc2ccccc12)N1CCC(Cc2ccccc2)CC1 | 20.2 | 43.9*
CC(C)=CCC/C(C)=C/CC/C(C)=C/COc1c(O)cc(C=O)c(C=O)c1O | 80.5* | 43.8*
O=C(NCc1ccc(F)cc1)Nc1ccc(-c2nnc(-c3ccccc3)o2)cc1 | 71.8* | x
Cc1cccc(C)c1NC(=O)CSc1ncnc2c1cnn2-c1ccc(Cl)cc1 | -0.1 | -13.7
Cc1cc2nc(Nc3ncc4c(n3)CCCC4=O)nc(C)c2cc1C | 0.9 | -8.2
O=C(Nc1ccc(Cl)cc1F)c1cc(=O)[nH]c2ccccc12 | -5.0 | -12.3
CC(=O)N1CCc2cc(S(=O)(=O)NCC3COc4ccccc4O3)ccc21 (stereo not drawn) | 37.8* | 8.2
O=C(CCn1cnc2ccccc21)N1CCOC(c2cnccn2)C1 (stereo not drawn) | -5.0 | -11.5
Cc1nc(N2CCCCC2)ncc1-c1cc(=O)[nH]c(N2CCN(c3ccccc3)CC2)n1 | 8.0 | 20.6
CN1C(=O)OC[C@@H]2CCN(C(=O)NCCC(=O)O)C[C@H]21 | 11.1 | 25.6
SMILES | USP17 inh | USP30 inh
Cc1cc(NC(=O)COc2ccc3oc4ccccc4c3c2)no1 | 78.4* | 21.1
COc1cccc(NC(=O)c2cncc(NS(=O)(=O)c3ccccc3)c2)c1 | -1.7 | -3.9
COc1cccc2sc(N3CCN(C(=O)CCc4ccccc4)CC3)nc12 | 6.4 | 16.8
CCOC(=O)C1(Cc2cc(-c3ccc(F)cc3)no2)CCCN(Cc2cnc(C)n2C)C1 (stereo not drawn) | 11.1 | 36.0*
Cc1noc(C2(NC(=O)Nc3ccccc3Cl)CCCCC2)n1 | -10.5 | 7.8
COc1nc2ccc(C)cc2cc1-c1noc(-c2cccnc2)n1 | -24.6 | -111.3
COc1cccc(-n2c(CNCc3cccnc3)nc3ccc([N+](=O)[O-])cc3c2=O)c1 | 36.5* | 68.0*
COc1ccc(-c2ccnc(-c3ccc(OCc4cccc(F)c4)cc3)n2)cc1 | 56.2* | 40.7*
O=C(NCc1ccccc1Cl)c1ccc(-c2ccc(N3CCCC3)nn2)cc1 | 42.3* | -47.2
O=C(Cc1ccc(-c2ccccc2)cc1)Nc1ccccc1F | -38.6 | -254.5
CC(C)c1ncc(Cl)c(C(=O)N2CCCC2c2cnn(C)c2)n1 (stereo not drawn) | 11.1 | 15.3
